Source: PubChem BioAssay AID463173 (ICCB-Longwood Screening Facility, Harvard Medical School, 2010)
About 4,300 (8.3%) of roughly 52,000 compounds were called active. The sample holds actives, similar compounds and a random draw of the others, so the mix is not that of the screen. Values without a mark were called inactive. No stated cut-off is given here; in the data, active means survival mostly below about 52% (no sharp cut-off); inactive means mostly above about 56%.

System: DeltatarO mutant
Experiment: growth inhibition of S. aureus wild type versus tarO mutant, primary screen, teichoic acid synthesis inhibitors, RN4220, OD600 (AID 463173)
Conditions: OD600, 18 h, stronger effect = lower value, screened at 18.75 µg/mL (by protocol)

Row | SMILES | survival
1 | Cc1ccc(-c2noc(CSc3nnc(C)n3-c3ccc(F)cc3)n2)cc1 | 61%
2 | Fc1ccc(Cn2c(-c3cccc(Br)c3)nc3ccccc32)cc1 | 109%
3 | COc1cccc(Nc2nc(-c3ccccc3)c3cc(C)ccc3n2)c1 | 12% (active)
4 | CCOC(=O)C1=C(CN2CCN(c3ccc(C)cc3C)CC2)NC(=O)NC1c1ccc(OC)cc1 (stereo unspecified) | 97%
5 | COc1ccc(-c2nnc(SCC(=O)Oc3cc(C)ccc3C)o2)cc1 | 67%
6 | COc1ccc(C2C=C(c3ccccc3)Nc3nc(NC(=O)/C=C/c4ccc(F)cc4)nn32)cc1 (stereo unspecified) | 51%
7 | COc1cc(NC(=O)CC(c2cccs2)N2Cc3ccccc3C2=O)cc(OC)c1OC (stereo unspecified) | 49%
8 | Cc1cc(C)c2[nH]c(=O)c(CN(Cc3ccco3)C(=S)NCCCN3CCOCC3)cc2c1 | 78%
9 | Cc1ccc2nc(-c3ccccn3)c(Nc3ccc(F)cc3)n2c1 | 10% (active)
10 | COc1ccc(-n2nc(C(=O)Nc3ccc(Br)cc3C)c3c4ccccc4n(C)c3c2=O)cc1 | 97%
11 | Cc1cc(C(=O)O)on1 | 83%
12 | COc1ccc(C(=O)NCCSc2ccccn2)cc1 | 78%
13 | CC(CNC(=O)c1ccc(Cn2c(=O)c3cccn3c3cccnc32)cc1)c1ccccc1 (stereo unspecified) | 41% (active)
14 | CC(=O)c1ccc(Oc2nc(C)nc3c2oc2ccccc23)cc1 | 92%
15 | Cc1cc(C)c2c(n1)nn1c(C)c(CCC(=O)NCc3ccccc3Cl)c(C)nc21 | 82%
16 | CC(=O)c1ccc(NC(=O)c2cc3c([nH]c2=O)CC(c2ccccc2)CC3=O)cc1 (stereo unspecified) | 63%
17 | Cc1oc(C(=O)O)cc1CN1CCCC1 | 100%
18 | COc1ccc(NC(=O)CC(C)S(=O)(=O)c2cc3c(cc2C)NC(=O)CO3)cc1OC (stereo unspecified) | 88%
19 | CCOC(=O)c1c(C)[nH]c(CCC(=O)NCc2ccc(OC)c(OC)c2)c1C | 81%
20 | Cc1c(Cl)ccc2sc(NC(=O)c3ccc(S(=O)(=O)N4CCCc5ccccc54)cc3)nc12 | 55%
21 | COc1ccc(C(=O)NC(c2ccc(Cl)cc2)c2cc(Cl)c3cccnc3c2O)cc1 (stereo unspecified) | 88%
22 | Cc1ccc(Nc2c(-c3cccnc3)nc3ccc(Br)cn23)cc1 | 80%
23 | COCCN1C(=O)c2oc3cc(C)cc(C)c3c(=O)c2C1c1cccc(O)c1 (stereo unspecified) | 71%

Row | SMILES | survival
24 | COc1ccc(-c2[nH]c(-c3ccccc3)nc2SCC(=O)Nc2ccc3c(c2)OCO3)cc1 | 51%
25 | COc1ccc(Cl)cc1NC(=O)Cn1c(=O)n(Cc2nc(C)no2)c(=O)c2ccccc21 | 83%
26 | O=C(NCCCN1CCN(c2ccccc2F)CC1)c1cc2c(Cl)nc3ccccc3c2s1 | 51% (active)
27 | CCn1c2c(c(=O)n3ncc(C(=O)N4CCN(c5ccc(C(C)=O)cc5)CC4)c13)CN(Cc1ccc(OC)cc1)CC2 | 126%
28 | COC(=O)c1c(NC(=O)COc2cc(C)c(Cl)c(C)c2)sc2c1CCCC2 | 147%
29 | CC(C)c1ccc(NC(=O)C2CCN(S(=O)(=O)c3cccc4nsnc34)CC2)cc1 | 72%
30 | O=C(Nc1nc2n(n1)C(c1ccc(F)cc1)C=C(c1ccc(Cl)cc1)N2)c1ccco1 (stereo unspecified) | 16% (active)
31 | CCOc1cccc(C(=O)N(Cc2ccc(C(C)C)cc2)C2CCS(=O)(=O)C2)c1 (stereo unspecified) | 40% (active)
32 | Cc1ccc(Cn2c(CNC(=O)c3ccccc3Br)nc3cccnc32)cc1 | 120%
33 | CC(CN=CC1=C(O)CC(C)(C)CC1=O)N=CC1=C(O)CC(C)(C)CC1=O (stereo unspecified) | 101%
34 | O=C(NCCCN1CCN(c2ccccc2)CC1)c1sc2ncccc2c1-n1cccc1 | 91%
35 | N#CC1=C(N)NC(SCC(=O)Nc2ccc(Br)cc2)=C(C#N)C12CCCCC2 | 12% (active)
36 | COc1ccc(/C=C/C(=O)Nc2nc3n(n2)C(c2ccc(F)cc2)C=C(c2ccccc2)N3)cc1 (stereo unspecified) | 42% (active)
37 | C/C=C/C(=O)Nc1ccc(Cl)c(Cl)c1 | 70%
38 | COc1ccc(C2=CC(c3cccc(C)c3)n3nnnc3N2)cc1 (stereo unspecified) | 84%
39 | O=C1CCc2cc(S(=O)(=O)NC(C(=O)Nc3ccc(F)cc3)c3ccccc3)ccc2N1 (stereo unspecified) | 100%
40 | Cc1cccc(OCc2nnc(SC(C)C(=O)O)n2Cc2ccccc2)c1 (stereo unspecified) | 103%
41 | COc1ccc(-n2cc(C(=O)NCc3cccc(OC)c3)c3ccccc3c2=O)cc1 | 110%
42 | Cc1ccc2nc(Cl)c3cc(C(=O)NC4CCCCC4)sc3c2c1 | 52%
43 | COc1ccc(N2CC(NC(=O)c3ccc(OC(C)C)cc3)CC2=O)cc1 (stereo unspecified) | 0% (active)
44 | COc1ccc(N2CCN(CCCNC(=O)c3cc(Nc4ccccc4OC)nc4ccccc34)CC2)cc1 | 62%
45 | COc1cccc(C2c3c(-c4ccccc4O)n[nH]c3C(=O)N2Cc2cccnc2)c1 (stereo unspecified) | 84%
46 | CC(C)NC(=O)CSc1nnc(Cc2ccccc2)n1Cc1ccco1 | 40% (active)
